Experimental data published in PubChem BioAssay (NCI).
Compounds without any hit were thinned out: in the full panel of roughly 83,000, 20% have a hit.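 Each cell line was grown in a 96-well plate and treated with one concentration of compound for 48 hours. Values below 10 were considered active.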 Active and inactive are the calls of the source.

Experiments:
Experiment in all cases: NCI-60 one-dose screen, 48 h (100 = growth as untreated, 0 = no growth, -100 = all killed)
Details in all cases: 10 µM
RPMI-8226 leukemia = tested on: RPMI-8226 leukemia
OVCAR-8 ovarian = tested on: OVCAR-8 ovarian
OVCAR-4 ovarian = tested on: OVCAR-4 ovarian
SK-OV-3 ovarian = tested on: SK-OV-3 ovarian
IGROV1 ovarian = tested on: IGROV1 ovarian
OVCAR-3 ovarian = tested on: OVCAR-3 ovarian
HS 578T breast = tested on: HS 578T breast
NCI/ADR-RES ovarian = tested on: NCI/ADR-RES ovarian
T-47D breast = tested on: T-47D breast
BT-549 breast = tested on: BT-549 breast
MDA-MB-435 melanoma = tested on: MDA-MB-435 melanoma
SW-620 colon = tested on: SW-620 colon
MCF7 breast = tested on: MCF7 breast
HCT-116 colon = tested on: HCT-116 colon
HCC-2998 colon = tested on: HCC-2998 colon
KM12 colon = tested on: KM12 colon
MDA-MB-468 breast = tested on: MDA-MB-468 breast
OVCAR-5 ovarian = tested on: OVCAR-5 ovarian

Compound	growth (RPMI-8226 leukemia)	growth (OVCAR-8 ovarian)	growth (OVCAR-4 ovarian)	growth (SK-OV-3 ovarian)	growth (IGROV1 ovarian)	growth (OVCAR-3 ovarian)	growth (HS 578T breast)	growth (NCI/ADR-RES ovarian)	growth (T-47D breast)	growth (BT-549 breast)	growth (MDA-MB-435 melanoma)	growth (SW-620 colon)	growth (MCF7 breast)	growth (HCT-116 colon)	growth (HCC-2998 colon)	growth (KM12 colon)	growth (MDA-MB-468 breast)	growth (OVCAR-5 ovarian)
Nc1n[nH]c2cccc(C#Cc3cccc(NC(=O)Nc4cc(C(F)(F)F)cc(C(F)(F)F)c4)c3)c12	-16.3% (active)	-5.59% (active)	-3.45% (active)	-28.9% (active)	-66% (active)	-20.4% (active)	-20.5% (active)	-48.9% (active)	-11.3% (active)	-66.8% (active)	-76.7% (active)	-75.7% (active)	-37.2% (active)	2.34% (active)	-95.3% (active)	-61.5% (active)	-59.7% (active)	–
CC(=O)Nc1nc(-c2ccc(N3CCN(C)CC3)c(NS(=O)(=O)c3ccc(C(F)(F)F)cc3)c2)cs1	-29.4% (active)	8.42% (active)	43.3% (inactive)	77% (inactive)	47.5% (inactive)	-3.33% (active)	38.6% (inactive)	-18.2% (active)	25.4% (inactive)	-29.4% (active)	6.38% (active)	-41.6% (active)	6.99% (active)	-75.8% (active)	15.4% (inactive)	2.44% (active)	-29.3% (active)	–
Cc1nc(Nc2nc(C)c3ccc(OCCN4CCOCC4)cc3n2)[nH]c(=O)c1C	7.09% (active)	0.429% (active)	-22.1% (active)	-6.44% (active)	-14% (active)	–	11.9% (inactive)	-19.5% (active)	-10.5% (active)	-74.2% (active)	-50.8% (active)	8.56% (active)	0.281% (active)	6.7% (active)	-72.8% (active)	6.49% (active)	-72.8% (active)	-39.9% (active)
